Results: PubChem BioAssay AID504329 (Southern Research Specialized Biocontainment Screening …, 2011)
Hit rate of the full screen: of about 340,000 compounds, about 1,000 (0.29%) were called active. These entries were drawn from the full list. Potency and affinity values are given separately. Unmarked numbers belong to inactive results. No stated cut-off is given here; in the data, inconclusive means inhibition above about 27% without an active follow-up result; inactive means below that.

Assay: NS1A inhibition, H1N1 influenza, cell based functional assay (AID 504329)
Settings: percent inhibition, at 12.5 µM, hits give high values

SMILES | inhibition [%]
COc1cccc2cc(CC(=O)c3ccccc3)c(=O)oc12 | -8.03
COc1ccc(-c2oc(=O)c3cc(OC)c(OC)cc3c2C#CCCCO)cc1 | 6.01
COc1ccc(CCNC(=O)CCCCCN2C(=O)c3ccccc3C2=O)cc1OC | -8.38
Cc1cc(OCC(=O)NCc2ccncc2)c2c3c(c(=O)oc2c1)CCCC3 | -0.56
NC(=O)C1CCCc2c1n(Cc1ccccc1)c1ccccc21 (stereo unspecified) | 1.35
CN(c1ccc(OCC(=O)OCC(=O)Nc2ccc(OC(F)F)cc2)cc1)S(=O)(=O)c1cccs1 | -3.07
Cn1c(C(=O)NCCCN2CCN(c3ccccc3F)CC2)cc2c(=O)n(C)c3ccccc3c21 | 2.56
O=C(N/N=C(\c1ccccc1)c1ccccn1)c1ccccc1Cl | 7.83
C/C(=N/NC(=O)c1ccncc1)c1c[nH]c2ccccc12 | 3.5
Cc1sc2ncnc(N/N=C/c3ccccc3O)c2c1C | 12.5
C/C(=N\Nc1ncc(Cl)cc1Cl)c1ccc(C#N)cc1 | -7.31
C/C(=N/NC(=O)c1ccccn1)c1c[nH]c2ccccc12 | 9.32
Cc1sc2ncnc(Nc3ccccc3)c2c1C | 1.18
C/C(=N\Nc1ccc(Cl)cc1)c1ccccn1 | -19.3
C/C(=N/NC(=O)c1ccccn1)c1ccncc1 | 19.9
Nc1cc(N)nc(SCC(=O)NCc2ccco2)n1 | 0.81
CN(C(=O)Oc1ccc([N+](=O)[O-])cc1)c1ccccc1 | 5.58
COCCn1c(=O)[nH]c2cc(C(=O)N3CCN(c4cccc(C(F)(F)F)c4)CC3)ccc2c1=O | 4.36
O=C1NC2NC(=O)N(C(Cc3ccccc3)C(=O)O)C2N1 (stereo unspecified) | 7.19
Clc1ccccc1N=Nc1ccccn1 | 2.66
COc1ccc(C(=O)COC(=O)c2ccccn2)cc1OC | 2.06
C/C(=N\Nc1ccc(Cl)c(C(=O)O)c1)c1ccccn1 | -11.6
O=C(COC(=O)c1ccccn1)c1ccc(Br)cc1 | 13.3

SMILES | inhibition [%]
O=C1CC(=C(c2ccccc2)c2ccccc2)C(=O)N1CCCCN1CCN(c2ccccc2)CC1 | 0.53
COc1cc(/C=C/C(=O)Nc2cccc(S(=O)(=O)N3CCOCC3)c2)ccc1OCC#N | -0.73
CN(C(=O)CN1C(=O)c2cc(Cl)c(Cl)cc2C1=O)C1CCS(=O)(=O)C1 (stereo unspecified) | -4.84
CCn1nc([N+](=O)[O-])c(C(C#N)c2nc3ccccc3n2C)c(Cl)c1=O (stereo unspecified) | 0.82
Cn1nc([N+](=O)[O-])c(C(C#N)c2ccccn2)c(Cl)c1=O (stereo unspecified) | 7.2
CCCn1nc([N+](=O)[O-])c(C(C#N)c2nc3ccccc3o2)c(Cl)c1=O (stereo unspecified) | 17.6
Cn1nc([N+](=O)[O-])c(C(C#N)c2nc3ccccc3n2C)c(Cl)c1=O (stereo unspecified) | 3.66
Cc1cc(C)cc(NC(=O)C(OC(=O)c2sccc2C)c2ccccc2)c1 (stereo unspecified) | -3.16
COc1ccc(S(=O)(=O)N2CCCC2C(=O)NCc2ccccc2Cl)cc1 (stereo unspecified) | -6.48
CC1(C)CC(=O)C2=C(C1)OC(=O)CC2c1cccs1 (stereo unspecified) | -6.75
CCN(CC)S(=O)(=O)c1ccc(Cl)c(NC(=O)COC(=O)c2c(C)noc2C)c1 | -8.29
COc1ccc2nc(SC(C)C(=O)NCC(=O)Nc3ccc(F)c(F)c3F)[nH]c2c1 (stereo unspecified) | -9.36
C/C(=N\NC(=O)CN1CCN(Cc2ccccc2)CC1)c1cccs1 | 0.29
O=C(CNC(=O)c1ccccc1F)OCCCOC(=O)CNC(=O)c1ccccc1F | -5.51
NC(=O)COC(=O)/C=C/c1ccc(S(=O)(=O)N2CCCCCC2)cc1 | 5.4
C[C@H]1CCC[C@]2(O[C@H](CCO)C[C@@H](O)[C@@H]2O)O1 | -6.34
Cc1nc(C(F)(F)F)c(C(=O)N/N=C(\N)c2cccnc2)s1 | -4.6
Cc1nc(C(F)(F)F)c(C(=O)NC(=O)Nc2ccccc2)s1 | -2.55
COc1ccccc1Oc1ncnc2c1cnn2-c1ccccc1 | -2.97
CCOC(=O)N1CCc2c(sc(NC(=O)C3COc4ccccc4O3)c2C(N)=O)C1 (stereo unspecified) | -11.4
C#CCOCCOCCOCCNc1nc(N2CCN(C(=O)CCCCCCCCCCNC(=O)[C@H]([C@@H](C)CC)n3cc(CCCCCN)nn3)CC2)nc(N2CCN(C(=O)CCCCCCCCCCNC(=O)[C@H](CO)n3cc(CCCCCN)nn3)CC2)n1 | 22.1
C#CCOCCOCCOCCNc1nc(N2CCN(C(=O)CCCCCCCCCCNC(=O)[C@H]([C@@H](C)CC)n3cc(CCCCN=C(N)N)nn3)CC2)nc(N2CCN(C(=O)CCCCCCCCCCNC(=O)[C@H](CO)n3cc(CCCSC)nn3)CC2)n1 | -16.7
O=C(COC(=O)c1ccc2ncsc2c1)NC(=O)c1ccccc1 | -8.75

SMILES | inhibition [%]
N#CC(c1ccccc1)c1cnccn1 (stereo unspecified) | -11
Cc1ncc(CO)c(/C=N/NC(=S)Nc2ccc(C(C)C)cc2)c1O | 11.8
COc1cc(/C=N/Nc2ccc(C(F)(F)F)cn2)cc(OC)c1O | -10.9
Oc1ccc(/C=N/Nc2ccc(C(F)(F)F)cn2)cc1 | 13.7
Cc1ncc(CO)c(/C=N/Nc2cccc(Cl)n2)c1O | -2.98
COc1ccccc1N/N=C/c1c(CO)cnc(C)c1O | 2.27
Cc1ncc(CO)c(/C=N/NC(=S)Nc2ccc(Cl)c(Cl)c2)c1O | 2.53
COc1ccccc1N(C(=O)c1ccco1)C(C(=O)NC1CCCCC1)c1cc(OC)c(OC)c(OC)c1 (stereo unspecified) | 7.04
CC(C)=C1C2CCC1C1C(=O)N(NC(=O)COc3ccc(C(C)(C)C)cc3)C(=O)C21 (stereo unspecified) | 4.52
Cc1ccc(-c2nnn(CCOc3cccc(Br)c3)n2)cc1 | -6.07
c1ccc2nc3[nH]cnc3nc2c1 | 1.88
COc1ccc(NC(=O)CC2(CC(=O)N3CCOCC3)CCCC2)cc1Cl | -1.17
CC1CC(C)CN(S(=O)(=O)c2ccc(C(=O)Nc3nnc(C4CC4)o3)cc2)C1 (stereo unspecified) | -2.79
CC(C)(C)NC(=O)C(c1ccccc1F)N(Cc1ccco1)C(=O)c1csnn1 (stereo unspecified) | -1.84
O=C(O)C(c1ccccc1)N1C(=O)/C(=C\c2ccc(O)c(O)c2)SC1=S (stereo unspecified) | 10.8
O=S1(=O)N=C(N/N=C/c2cccs2)c2ccccc21 | 3.71
COc1ccc(O)c(/C=N/Nc2nc3ccccc3[nH]2)c1 | -13.2
Cc1nc2ccc(C(=O)N/N=C/c3cc([N+](=O)[O-])ccc3O)cc2[nH]1 | 19
O=S1(=O)N=C(N/N=C/c2ccco2)c2ccccc21 | -20
COc1ccc([N+](=O)[O-])cc1/C=N/Nc1nn[nH]n1 | -3.63
Cc1ccccc1/C=N/Nc1nc2ccccc2[nH]1 | -2.18
Oc1ccccc1/C=N/Nc1nn[nH]n1 | -4.08
C(=N\Nc1nc2ccccc2[nH]1)/c1ccc2ncccc2c1 | -2.83

SMILES | inhibition [%]
Cc1ccc(C(=O)N2CCN(c3ccccc3Cl)CC2)cc1[N+](=O)[O-] | -8.39
COCCn1c(-c2ccc(SC)cc2)nc2c1c(=O)[nH]c(=O)n2CC(C)C | 6.85
Cc1ccc(C)c(OC(C)C(=O)Nc2nccs2)c1 (stereo unspecified) | -0.26
Cc1ccc(S(=O)(=O)N[C@H](C(=O)OCC(=O)NC(=O)Nc2ccc3c(c2)OCCO3)C(C)C)cc1 | -8.36
CC(=O)Nc1ccc(NC(=O)C(C)OC(=O)C(C)SCC(=O)Nc2ccc(C)cc2)cc1 (stereo unspecified) | -10.9
N#Cc1ccccc1S(=O)(=O)N1CCN(CC(=O)Nc2ccccc2C(=O)NC2CC2)CC1 | -1.3
Fc1ccc(-c2csc(-c3ccccn3)n2)cc1F | -3.95
Cc1ccc2ccc3cccc4ccc1c2c34 | -18.9
COc1cnc(-c2ccccn2)nc1Sc1ccc(F)cc1 | 6.63
O=[N+]([O-])c1cccc(/C=N/Nc2ccccn2)c1 | 0.08
O=[N+]([O-])c1ccc(Cl)cc1C=NNc1ccccn1 | -1.7
O=[N+]([O-])c1ccc(/C=N/NC2=NS(=O)(=O)c3ccccc32)cc1 | 1.07
O=[N+]([O-])c1ccc(O)c(/C=N/Nc2ccccc2Cl)c1 | -14.4
O=[N+]([O-])c1ccc(/C=N/Nc2ccccn2)cc1 | -3.42
O=[N+]([O-])c1ccc(NN=Cc2cc(Br)ccc2O)nc1 | 6.5
O=[N+]([O-])c1cccc(/C=N/NC2=NS(=O)(=O)c3ccccc32)c1 | -4.67
O=[N+]([O-])c1cc(Cl)cc(/C=N/Nc2nc3ccccc3s2)c1O | 3.56
O=C(NCCc1ccc2c(c1)OCCO2)c1ccc([N+](=O)[O-])cc1Cl | -0.08
O=C(CSc1nnnn1-c1ccc2c(c1)OCO2)NCc1ccccc1 | 0.06
CCCCOc1c(Br)cc(CNCCCN2CCOCC2)cc1OC | 1.13
Cc1ccc(CNc2cc(C(=O)O)ccc2C)s1 | 14.2
O=C(NCc1ccccc1F)C1CCCN1S(=O)(=O)c1ccc(F)cc1 (stereo unspecified) | 4.5
